Measurements from PubChem BioAssay AID1159580 (chemical genetic matrix, 2015).
“And” between values parts separate entries of the source, which are not always exact repeats. Equal values may be shown once. The whole screen tested about 5,500 compounds, of which about 2,000 (36%) were called active. Inconclusive results (about 18%) are left out. Rule as the data show it: active = normalized growth mostly below about 0.91 (no sharp cut-off); inconclusive = no clear call, values can overlap the other calls; inactive = mostly above about 0.92. The list shows a part of the results.

Assay: chemical genetic growth profiling, strain panel (AID 1159580);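 also: tested at 20 µM; growth read once vehicle control cultures reached saturation at 30 °C; 1 = growth at the plate median or of vehicle wells; lower values mean less growth of the strain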
Conditions: growth OD

Measured: normalized growth

O=C(O)c1cccnc1C(=O)O
inactive: S. cerevisiae deletion strains, locus YJR066W, strain TOR1, hits give low values 0.979 | S. cerevisiae deletion strains, locus YJR075W, strain HOC1, hits give low values 1.08 | S. cerevisiae deletion strains, locus YKL009W, strain mrt4, hits give low values 1.03 | S. cerevisiae deletion strains, locus YKL068W, hits give low values 0.982 | S. cerevisiae deletion strains, locus YKL085W, strain MDH1 (second series), hits give low values 0.982 | S. cerevisiae deletion strains, locus YKL085W, strain MDH1, hits give low values 0.982 | S. cerevisiae deletion strains, locus YKL160W, strain elf1, hits give low values 0.999 | S. cerevisiae deletion strains, locus YKL190W, strain CNB1, hits give low values 1.01 | S. cerevisiae deletion strains, locus YKR001C, strain vps1, hits give low values 0.986 | S. cerevisiae deletion strains, locus YKR026C, strain gcn3, hits give low values 0.981 | S. cerevisiae deletion strains, locus YKR091W, strain srl3, hits give low values 0.999 | S. cerevisiae deletion strains, locus YLL001W, strain dnm1, hits give low values 1.04 | S. cerevisiae deletion strains, locus YLL026W, hits give low values 1.01 | S. cerevisiae deletion strains, locus YLL041C, strain sdh2, hits give low values 1 | S. cerevisiae deletion strains, locus YLR027C, strain aat2, hits give low values 1.01 | S. cerevisiae deletion strains, locus YLR039C, strain RIC1, hits give low values 1.08 | S. cerevisiae deletion strains, locus YLR058C, strain SHM2, hits give low values 1.02 | S. cerevisiae deletion strains, locus YLR102C, strain apc9, hits give low values 0.985 | S. cerevisiae deletion strains, locus YLR113W, strain HOG1, hits give low values 0.996 | S. cerevisiae deletion strains, locus YLR221C, strain rsa3, hits give low values 1.04 | S. cerevisiae deletion strains, locus YLR258W, strain gsy2, hits give low values 1.01 | S. cerevisiae deletion strains, locus YLR262C, strain YPT6 (second series), hits give low values 1.01 | S. cerevisiae deletion strains, locus YLR262C, strain YPT6, hits give low values 1.09 | S. cerevisiae deletion strains, locus YLR268W, strain sec22, hits give low values 1.01 | S. cerevisiae deletion strains, locus YLR320W, strain mms22, hits give low values 1.04 | S. cerevisiae deletion strains, locus YLR330W, strain CHS5, hits give low values 1.01 | S. cerevisiae deletion strains, locus YLR342W, strain FKS1 (second series), hits give low values 1.01 | S. cerevisiae deletion strains, locus YLR342W, strain FKS1, hits give low values 1.01 | S. cerevisiae deletion strains, locus YLR357W, strain rsc2, hits give low values 0.987 | S. cerevisiae deletion strains, locus YLR370C, strain arc18, hits give low values 0.984 | S. cerevisiae deletion strains, locus YLR371W, strain rom2, hits give low values 0.986 | S. cerevisiae deletion strains, locus YLR384C, strain iki3, hits give low values 1.01 | S. cerevisiae deletion strains, locus YLR418C, strain cdc73, hits give low values 1.04 | S. cerevisiae deletion strains, locus YML016C, strain PPZ1, hits give low values 1.01 | S. cerevisiae deletion strains, locus YML032C, strain rad52, hits give low values 1.01 | S. cerevisiae deletion strains, locus YML120C, strain ndi1, hits give low values 1 | S. cerevisiae deletion strains, locus YML124C, strain tub3, hits give low values 0.989 | S. cerevisiae deletion strains, locus YMR058W, strain fet3, hits give low values 1 | S. cerevisiae deletion strains, locus YMR078C, strain ctf18, hits give low values 0.99 | S. cerevisiae deletion strains, locus YMR125W, strain sto1, hits give low values 1 | S. cerevisiae deletion strains, locus YMR129W, hits give low values 0.987 | S. cerevisiae deletion strains, locus YMR205C, strain PFK2, hits give low values 0.988 | S. cerevisiae deletion strains, locus YMR223W, strain ubp8, hits give low values 1.01 | S. cerevisiae deletion strains, locus YMR231W, strain pep5, hits give low values 0.996 | S. cerevisiae deletion strains, locus YMR307W, strain GAS1, hits give low values 1.02 and 0.993 | S. cerevisiae deletion strains, locus YNL067W, strain RPL9B, hits give low values 1.06 | S. cerevisiae deletion strains, locus YNL071W, strain lat1, hits give low values 0.998 | S. cerevisiae deletion strains, locus YNL128W, strain TEP1, hits give low values 1.03 and 1.01 | S. cerevisiae deletion strains, locus YNL175C, strain NOP13, hits give low values 1.02 | S. cerevisiae deletion strains, locus YNL183C, strain NPR1, hits give low values 0.934 | S. cerevisiae deletion strains, locus YNL197C, strain WHI3, hits give low values 1.01 | S. cerevisiae deletion strains, locus YNL209W, strain ssb2, hits give low values 0.994 | S. cerevisiae deletion strains, locus YNL224C, strain SQS1, hits give low values 0.998 | S. cerevisiae deletion strains, locus YNL233W, strain BNI4, hits give low values 1.06 | S. cerevisiae deletion strains, locus YNL248C, strain rpa49, hits give low values 0.997 | S. cerevisiae deletion strains, locus YNL250W, strain rad50, hits give low values 0.984 | S. cerevisiae deletion strains, locus YNL271C, strain bni1, hits give low values 0.962 | S. cerevisiae deletion strains, locus YNL298W, strain CLA4, hits give low values 0.977 | S. cerevisiae deletion strains, locus YNL307C, strain MCK1, hits give low values 1.01 | S. cerevisiae deletion strains, locus YNL322C, strain KRE1 (second series), hits give low values 0.985 | S. cerevisiae deletion strains, locus YNL322C, strain KRE1, hits give low values 1.01 | S. cerevisiae deletion strains, locus YNR049C, strain mso1, hits give low values 0.989 | S. cerevisiae deletion strains, locus YNR052C, strain pop2, hits give low values 0.996 | S. cerevisiae deletion strains, locus YOL006C, strain TOP1, hits give low values 1.11 | S. cerevisiae deletion strains, locus YOL012C, strain htz1 1.66 | S. cerevisiae deletion strains, locus YOL147C, strain pex11, hits give low values 0.99 | S. cerevisiae deletion strains, locus YOR001W, strain rrp6, hits give low values 1.04 | S. cerevisiae deletion strains, locus YOR061W, strain CKA2, hits give low values 1.02 | S. cerevisiae deletion strains, locus YOR069W, strain VPS5, hits give low values 1.02 | S. cerevisiae deletion strains, locus YOR070C, strain gyp1, hits give low values 0.998 | S. cerevisiae deletion strains, locus YOR080W, strain dia2, hits give low values 0.974 | S. cerevisiae deletion strains, locus YOR083W, strain WHI5 (second series), hits give low values 1.03 | S. cerevisiae deletion strains, locus YOR083W, strain WHI5, hits give low values 0.945 | S. cerevisiae deletion strains, locus YOR106W, strain vam3, hits give low values 0.991 | S. cerevisiae deletion strains, locus YOR136W, strain idh2, hits give low values 1.02 | S. cerevisiae deletion strains, locus YOR144C, strain elg1, hits give low values 0.979 | S. cerevisiae deletion strains, locus YOR184W, strain ser1, hits give low values 0.998 | S. cerevisiae deletion strains, locus YOR231W, strain MKK1, hits give low values 1.03 | S. cerevisiae deletion strains, locus YOR265W, strain rbl2, hits give low values 0.989 | S. cerevisiae deletion strains, locus YOR270C, strain vph1, hits give low values 0.984 | S. cerevisiae deletion strains, locus YOR290C, strain snf2, hits give low values 0.987 | S. cerevisiae deletion strains, locus YOR316C, strain cot1, hits give low values 0.993 | S. cerevisiae deletion strains, locus YPL051W, strain arl3, hits give low values 1.02 | S. cerevisiae deletion strains, locus YPL055C, strain LGE1, hits give low values 1.11 | S. cerevisiae deletion strains, locus YPL078C, strain atp4, hits give low values 1.05 | S. cerevisiae deletion strains, locus YPL106C, strain sse1, hits give low values 1.06 | S. cerevisiae deletion strains, locus YPL240C, strain hsp82, hits give low values 0.994 | S. cerevisiae deletion strains, locus YPL256C, strain CLN2, hits give low values 1 | S. cerevisiae deletion strains, locus YPR119W, strain clb2, hits give low values 0.988 | S. cerevisiae deletion strains, locus YPR141C, strain kar3, hits give low values 0.978 | S. cerevisiae deletion strains, locus YPR163C, strain tif3, hits give low values 0.996 | S. cerevisiae deletion strains, locus YPR167C, strain met16, hits give low values 0.983 | S. cerevisiae deletion strains, strain wtn01, hits give low values 0.997 | S. cerevisiae strains, strain wild type, hits give low values 1.02
